± gives the standard deviation.
Tested on: MILI (PIWIL2) piRISC loaded with L1MC piRNA (26 nt)
Assay: pre-steady-state target cleavage rate (min^-1); guide: L1MC piRNA 5'p-UAACUAAAUACUAUGCAAGCUGUAGG; MIWI and MILI are mouse PIWI proteins and EfPiwi is from a freshwater sponge; tags in brackets are library labels; higher = faster piRNA-guided slicing of the target
Procedure, shortened: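 The pre-steady-state cleavage rate was calculated from a burst-and-steady-state fit. Data came from Cleave-'n-Seq, in which […] transcribed, DNA-blocked target RNA library was mixed with 1 nM active affinity-purified piRISC carrying one synthetic guide, with or without 500 nM GTSF1 partner protein, in HEPES–potassium acetate buffer at 33 °C for 0–8 or 0–960 min. Uncleaved targets were sequenced and normalised to depth and to weakly complementary targets, three trials were pooled, and k3 was capped at 0.0001 min^-1.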

[1] = auxiliary factor: 500 nM mouse GTSF1
[2] = auxiliary factor: none (no GTSF1)
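Further: 1 nM active piRISC with 0.1 nM target library at 33 °C single turnover.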

| Sequence | pre-steady-state target cleavage rate [1] | pre-steady-state target cleavage rate [2] |
| --- | --- | --- |
| UCCUGGAUGAGCUUGCUUAGUAUUUUGUUA | 0.138 ± 0.021 | 0.00587 ± 0.0022 |
| UCCUGCUAGAGCUUGCAUAGUAUUUACUUA | 0.175 ± 0.042 | 0.00284 ± 0.0026 |
| UCCUGGAUGUCGAUGCAUAGUAUUUAGUAUA | 0.0977 ± 0.016 | 0.00504 ± 0.0027 |
| UCCUGGAUGUGCUUGCAUAGUAUUCUAGUUA | 0.193 ± 0.045 | 0.00428 ± 0.0034 |
| UCCUGCUACAGCUUCGUUAGUAUUUAGUUA | 0.239 ± 0.022 | 0.00333 ± 0.0027 |
| UCCUCCUACAGCUUGGAUAGUAAUUAGUUA | 0.25 ± 0.024 | 0.00499 ± 0.0021 |
| UCCUGGAUGAGCUUGCUAUGUAUUUAGUUA | 0.00711 ± 0.0026 | 0.00524 ± 0.0027 |
| UCCUGGAUGUCGUUGCAUAGUAUUUAGUA | 0.148 ± 0.022 | 0.00424 ± 0.0026 |
| UCCUGGAUCAGCUUGCAAAGUAAUUAGUUA | 0.0974 ± 0.011 | 0.00502 ± 0.0023 |
| UCCUGGAUGUCCUUGCAUAGUACUUUAGUUA | 0.0282 ± 0.011 | 0.00534 ± 0.0022 |
| UCCUGGAACAGCUUGCAAAGUUUUUAGUUA | 0.0201 ± 0.0064 | 0.0029 ± 0.0026 |
| UCCUGGAUGAGCUAGCAAAGUAUUUAGUUA | 0.0455 ± 0.0079 | 0.00456 ± 0.0024 |
| UCCUGGAACACCUUGCUUAGUAUUUAGUUA | 0.155 ± 0.028 | 0.00581 ± 0.0019 |
| UCCUGGUACACCUUGCAUUGUAUUUAGUUA | 0.15 ± 0.041 | 0.00903 ± 0.0041 |
| UCCUGGAUGUGCUUACAUAGUAUUUAGUUA | 0.122 ± 0.015 | 0.0117 ± 0.0028 |
| UCCUGGAUCACCUUGCAUUGUAUUUAGUUA | 0.094 ± 0.015 | 0.00486 ± 0.0032 |
| UCCUGGAACAUGCUUGCAUAGUAUUUAGUUA | 0.184 ± 0.011 | 0.00694 ± 0.0023 |

| Sequence | pre-steady-state target cleavage rate [1] | pre-steady-state target cleavage rate [2] |
| --- | --- | --- |
| UCCUGGAUGUCCUAGCAUAGUUUUUAGUUA | 0.0106 ± 0.0049 | 0.00512 ± 0.0022 |
| UCCUGGAUGUGCUUGCAAAGUAUAUAGUUA | 0.0264 ± 0.0072 | 0.00311 ± 0.0024 |
| UCCUCCUCAGCUUGCAUAGUAUUUAGUUA | 0.258 ± 0.015 | 0.00784 ± 0.0019 |
| UCCUGGAUGUGCUUGGAUAGUAAUUAGUUA | 0.0687 ± 0.014 | 0.00472 ± 0.0026 |
| UCCUGGAUCAGCUUGCAUAGUAUUUAGUUA [g2:g22:cont:t1A] | 0.267 ± 0.017 | 0.00864 ± 0.0019 |
| UCCUGGAUGUCCUUGCAUACUUUUUAGUUA | 0.00626 ± 0.004 | 0.0024 ± 0.0022 |
| UCCUGGAUGUCGAAGUAUAGUAUUUAGUUA | 0.0142 ± 0.004 | 0.00325 ± 0.002 |
| UCCUGGAUGACCUUGCAUUGUAUUUAGUUA | 0.0617 ± 0.0098 | 0.00446 ± 0.0029 |
| UCCUGGAUGUCCUUGCAUUGUAUUUAGUUA | 0.0543 ± 0.012 | 0.00683 ± 0.002 |
| UCCUGGAUGAGCUUGGUUAGUAUUUAGUUA | 0.195 ± 0.02 | 0.0158 ± 0.0039 |
| UCCUGGAUGAGCUUGCAAACUAUUUAGUUA | 0.00935 ± 0.0025 | 0.00292 ± 0.0024 |
| UCCUGGAUGUCGAAGCAUAGUAUCUUAGUUA | 0.0223 ± 0.0048 | 0.00455 ± 0.0025 |
| UCCUGGAUGUCGAUGCAUAGUAUAUAGUUA | 0.143 ± 0.028 | 0.00598 ± 0.0024 |
| UCCUGGAUGUGCAUGCAUAGUAUUUAGAAA | 0.0733 ± 0.013 | 0.00295 ± 0.0029 |
| UCCUGGAACAGCUUGCAUAGUUAUUUAGUUA | 0.0126 ± 0.0059 | 0.00339 ± 0.0029 |
| UCCUGCUACAGCUUGCAUAGUAGUUAGUUA | 0.127 ± 0.03 | 0.00253 ± 0.0025 |

From the supplement of paper PMC10338343
